High-throughput results: PubChem BioAssay, National Center for Advancing Translational Sciences (NCATS)
This is a sample that favours compounds with a hit; in the whole collection about 9.3% have one here.
SMN2 splice up – qHTS Assay for Enhancers of SMN2 Splice Variant Expression. AID 1458, 2008. HEK293 SMN2-luciferase splicing reporter, luminescence, 30-36 h. actives 2.8% (n = 210,000). Potency, µM (titrated, usually from 46.1 µM), for the others: at the highest dose activity change, positive = activation, hits mostly activators; further: % of control where 0% means no effect; nearly all actives have a fitted effect of over 55% in size
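qHTS luciferase splicing reporter: luminescence rises when SMN2 exon 7 is included in transfected HEK293 cells. Compound exposure lasted 30-36 h at 37C, with 4.5 mM final sodium butyrate as control, followed by a ONE-Glo read.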
ELG1 genotox – qHTS screen for small molecules that induce genotoxicity in human embryonic kidney (HEK293T) cells expressing luciferase-tagged ELG1. Potency, µM (highest dose often 46 µM), for the others: at the top dose activity change, positive = activation, actives largely listed as activators. actives 1.3% (n = 330,000). AID 504466, 2011. HEK293T ELG1-luciferase reporter, luminescence, 16 h; further: % of control where 0% means no effect; nearly all actives have a fitted effect of over 60% in size
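Luminescence read-out: rising ELG1-luciferase signal, reflecting elevated ELG1 protein under genetic stress, flags genotoxic compounds. Cells were treated for 16 hr at 37 °C before ONE-Glo detection.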
ELG1 repair inh – qHTS screen for small molecules that inhibit ELG1-dependent DNA repair in human embryonic kidney (HEK293T) cells expressing luciferase-tagged ELG1 | actives 2.3% (n = 330,000) | HEK293T ELG1-luciferase reporter, luminescence, 16 h; DNA damage induced by 5-fluorouridine | Potency, µM (top dose mostly 46.1 µM), for the others: at the highest dose activity change, negative = inhibition, hits mostly inhibitors; further: on the % scale 0 is the no-effect control and ±100 the full control effect; nearly all actives have a fitted effect of over 55% in size
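Step one: seed 2,000 cells per well. Step two: pin-transfer compound or DMSO alongside 5-fluorouridine. Step three: incubate 16 hr, 37 °C, 5% CO2. Step four: add ONE-Glo, wait 30 min, read luminescence.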
FLuc counter – qHTS profiling assay for firefly luciferase inhibitor/activator using purifed enzyme and Km concentrations of substrates (counterscreen for miR-21 project); Luciferin 4-monooxygenase (Photinus pyralis), P08659; purified FLuc, Km substrates, luminescence inhibition; Potency, µM (doses to about 57.5 µM), for inactives: at the highest dose activity change, negative = inhibition, hits mostly inhibitors; actives 6.9% (n = 360,000); AID 588342, 2011;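 further: plate controls were vehicle for no effect and reference inhibitor for full effect; nearly all actives have a fitted effect of over 55% in size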
Target sequence (P08659 whole entry, looked up): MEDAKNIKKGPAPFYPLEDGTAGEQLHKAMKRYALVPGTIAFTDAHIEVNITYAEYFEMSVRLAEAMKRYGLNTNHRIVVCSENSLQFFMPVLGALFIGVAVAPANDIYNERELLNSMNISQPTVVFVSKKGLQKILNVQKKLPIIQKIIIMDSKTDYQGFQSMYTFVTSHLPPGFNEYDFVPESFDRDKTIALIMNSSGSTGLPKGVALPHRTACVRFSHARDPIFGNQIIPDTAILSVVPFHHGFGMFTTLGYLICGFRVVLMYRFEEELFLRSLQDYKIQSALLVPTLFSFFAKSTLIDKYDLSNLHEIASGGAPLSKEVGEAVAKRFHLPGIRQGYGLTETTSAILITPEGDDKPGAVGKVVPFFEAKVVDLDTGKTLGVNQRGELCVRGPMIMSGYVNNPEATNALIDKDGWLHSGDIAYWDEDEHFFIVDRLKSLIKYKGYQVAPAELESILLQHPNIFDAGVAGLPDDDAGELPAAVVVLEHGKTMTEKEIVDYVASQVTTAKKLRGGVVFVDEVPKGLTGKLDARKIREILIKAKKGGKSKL
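Purified P. pyralis luciferase, 10 nM final, with Km-level 10 uM D-luciferin and 10 uM ATP in 50 mM Tris acetate pH 7.5, 10 mM Mg acetate, 0.01% Tween-20, 0.05% BSA; 6-point qHTS titration about 60 µM downward; luminescence read.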
Rab9 prom act – qHTS Assay for Rab9 Promoter Activators; Huh7 Rab9 promoter-luciferase reporter, luminescence, 24 h; Potency, µM (top dose mostly 9.22 µM), without a hit: at the top dose activation, negative = inhibition, most hits filed as activators; actives 2.8% (n = 320,000); AID 485297, 2010; further: % of control where 0% means no effect; nearly all actives have a fitted effect of over 60% in size
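Huh7 cells stably carrying a Rab9 promoter-luciferase reporter, 1500 cells per well in OP-MEM I with 10% FBS, treated with compound 24 hours at 37C. Luciferase activity read by luminescence after 10 minutes with Amplite reagent.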
NPC1 promoter act – qHTS Assay for NPC1 Promoter Activators; actives 2.4% (n = 320,000); Potency, µM (top dose mostly 9.22 µM), for the others: at the highest dose activation, most hits filed as activators; Huh7 NPC1 promoter luciferase reporter, 24 h; further: % of control where 0% means no effect; nearly all actives have a fitted effect of over 60% in size
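Stably transfected Huh7 (NPC1 promoter→luciferase), 1500 cells/well in Opti-MEM + 10% FBS, 2 h settle, then compound 24 h at 37 °C. Luminescence after 10 min with Amplite reagent.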
Numbers without * were called inactive; ? = inconclusive; nt = no result given; [ ] = remark or other dose. The call rests on the fitted dose curve; in most records, active means well fitted curve in the direction sought with a large enough effect; inconclusive means small, poorly fitted or top-dose-only effect, or another doubt; inactive means no such curve, though single readings can be large; an effect the other way counts as inactive or inconclusive. Potency means the concentration at half of the fitted maximal effect.

SMILES | SMN2 splice up | ELG1 genotox | ELG1 repair inh | FLuc counter | Rab9 prom act | NPC1 promoter act
Cc1occc1C(=O)N/N=C/c1ccc2c(c1)OCO2 | nt | ? | ? | 3.79µM* | 0.355µM* | 0.501µM*
CCc1cc2c(SCC(=O)c3ccccc3)ncnc2s1 | 8.91µM* | ? | ? | ? | 1.5% | 19.5%
O=C(O)C1CCCCN1C(=O)c1cc2c(s1)CCCCC2 (stereo not given) | nt | 2.0% | 21.1% | nt | 0.1% | -8.2%
COc1ccc2nc(C)cc(SCC(=O)N3CCCCC3)c2c1 | -20.2% | -13.2% | ? | -9.6% | 1.9% | 0.8%
O=C(N/N=C/c1c(O)ccc2ccccc12)c1[nH]ncc1Br | -79.3% | ? | ? | 6.75µM* | -18.4% | -6.9%
Nc1nc(NCC2CCCO2)nc(Nc2ccc(F)cc2)c1[N+](=O)[O-] (stereo not given) | -3.2% | 1.9% | ? | -0.3% | -4.2% | -0.4%
Cc1cccc(C)c1NC(=S)NC(=O)c1ccc(Br)o1 | 9.9% | -3.0% | 0.6% | -1.7% | -2.5% | -6.6%
COc1ccc(OC)c(NC(=O)CSc2nccn2Cc2ccco2)c1 | nt | 4.8% | 6.6% | 15.1µM* | 2.2% | 3.7%
COc1ccc(CCNC(=O)c2ccc(Cl)c(S(=O)(=O)N3CCCCCC3)c2)cc1 | nt | -11.6% | ? | 2.4% | -30.4% | -17.7%
CC(C)n1c(/N=C/c2c[nH]c3ccccc23)nc2ccccc21 | -10.4% | 1.6% | 0.1% | 2.69µM* | -1.5% | -3.1%
O=C(Nc1ccc(Oc2cccc3ccccc23)cc1)c1ccco1 | -54.3% | ? | -7.2% | 23.9µM* | 12.8% | 3.6%
Cc1ccccc1C(=O)N1CCN(c2ccc(NC(=O)Cc3ccccc3)cc2)CC1 | nt | -15.3% | 18.3µM* | -0.7% | 1.9% | -1.7%
CCSC(=O)NC12CC3CC(CC(C3)C1)C2 | -11.0% | nt | nt | -3.5% | nt | nt
Clc1ccc(-c2cc(CN3CCCCC3)no2)cc1Cl | nt | 9.7% | ? | 19µM* | 22.8% | 22.1%
COc1ccc(/C=C2\SC(=S)N(N3CCOCC3)C2=O)c(OC)c1 | nt | 8.7% | 10.3% | ? | -0.1% | 2.8%
Cc1ccc(S(=O)(=O)NCC(c2ccc(N(C)C)cc2)N2CCCC2)cc1 (stereo not given) | nt | nt | nt | -0.6% | nt | nt
Cc1ccc(-c2noc(Cn3cc(S(=O)(=O)N4CCCC4)ccc3=O)n2)cc1 | nt | 10.9% | 13.1% | 23.9µM* | 0.6% | 10.0%
CCC1=Nc2cc(C(=O)NCCN3CCOCC3)ccc2Sc2ccccc21 | nt | 3.0% | 5.1% | -0.1% | 4.0% | 2.4%
Nc1c(/C=C2\C=Nc3ccccc32)c(=O)nc2sc(CC(=O)N3CCOCC3)nn12 | nt | -0.9% | 14.2% | ? | -3.9% | -1.9%
Cc1ccccc1N1C(=O)c2ccccc2N2C(=O)c3ccccc3C12 (stereo not given) | 2.0% | -7.2% | ? | -1.3% | -2.2% | -2.7%
Cc1ccc(C)c(N2CCN(C(=O)C3CCCN(S(=O)(=O)c4c(C)noc4C)C3)CC2)c1 (stereo not given) | -73.8% | -2.4% | 14.6µM* | 2.9% | -9.2% | -4.2%
O=C(CCCN1CCC(NC(=O)c2ccccc2)CC1)c1ccc(Cl)cc1 | nt | -3.4% | -3.5% | -1.4% | 1.4% | -1.7%
CC(=O)Nc1ccc(S(=O)(=O)Nc2cc(-c3cn4ccccc4n3)ccc2C)cc1 | ? | nt | nt | 16.9µM* | nt | nt
Cc1ccc(Cl)c(OCC(=O)Nc2ccc3c(c2)OCCO3)c1 | 17.8µM* | 14.2% | ? | 1.9µM* | 1.41µM* | 2.82µM*
CCC1CCCCN1S(=O)(=O)c1ccc(S(=O)(=O)N(Cc2ccccn2)CC2CCCO2)cc1 (stereo not given) | -45.4% | -8.7% | 18.4µM* | -1.1% | -2.5% | 0.2%
SMILES | SMN2 splice up | ELG1 genotox | ELG1 repair inh | FLuc counter | Rab9 prom act | NPC1 promoter act
O=C(CNC(=O)c1ccc2c(c1)OCCO2)N/N=C/c1ccc(Cl)cc1 | -0.9% | -0.8% | 6.3% | ? | -1.8% | -1.5%
COc1ccc(CNn2c(-c3cccc(C)c3)nc3ccccc3c2=O)cc1OC | 15.4% | -10.5% | 14.6µM* | 0.4% | -0.2% | -0.4%
Cc1ccc(-c2nn(-c3ccccc3)cc2C(=O)N2CCN(c3ccccn3)CC2)cc1 | 3.3% | -5.9% | ? | 15.1µM* | 6.6% | -6.1%
O=C(COC(=O)c1ccc(Cl)nc1)NCc1ccco1 | nt | 1.5% | 5.8% | 0.3% | -1.1% | 0.0%
COC(=O)c1cc(C(=O)OC)cc(N2C(=O)CN=C2Nc2nc(C)cc(C)n2)c1 | nt | -1.0% | -8.4% | 0.1% | -1.1% | -3.5%
COc1ccc(-c2noc(N3CCC(C(=O)NC(C)c4ccccc4)CC3)n2)cc1 (stereo not given) | nt | -2.3% | 13µM* | -17.6% | -7.4% | -7.2%
O=C(CSc1nnc(SCc2ccc(Cl)cc2)s1)N/N=C/c1c[nH]c2ccccc12 | -22.3% | 10.2% | -0.5% | -4.7% | -2.9% | 7.3%
Cc1ccc(-c2cc(C(=O)NCc3cnn(C)c3)c3cc(Br)ccc3n2)cc1 | -2.8% | ? | 14.5% | 1.07µM* | 24.4% | 3.6%
O=C(c1ccc2c(c1)CCCC2)N1CCN(c2nc3ccc(F)cc3s2)CC1 | nt | nt | nt | -7.2% | nt | nt
Oc1ccccc1-c1ccn[nH]1 | nt | 3.3% | ? | nt | nt | nt
Fc1ccc(-c2nc3ccncc3[nH]2)cc1 | 9.8% | 6.4% | ? | ? | 19.9% | 22.8%
Cc1ccccc1Cn1c(O)c(N=NC(=S)Nc2ccccc2F)c2ccccc21 | -44.7% | -8.3% | 5.8µM* | 0.3% | 2.7% | -7.3%
O=C(NCCC1=CCCCC1)c1cc2ccccc2oc1=O | nt | ? | ? | 4.78µM* | 3.2% | -0.9%
O=C(O/N=C1/CCSc2ccccc21)c1ccc(F)cc1 | -20.9% | -0.1% | 14.1% | 0.338µM* | -0.7% | 6.7%
COc1ccc(N(CCCN2C(=O)c3cccc4cccc(c34)C2=O)C(=O)c2cccs2)cc1 | -14.2% | -0.7% | ? | -1.0% | -6.4% | 8.3%
Cc1ccc(-c2cc3ccccc3nc2N2CCOCC2)cc1 | -18.5% | -4.4% | -28.6% | 3.5% | 0.2% | 2.8%
Cc1noc(C)c1S(=O)(=O)N1CCC(C(=O)N2CCN(c3ccccc3Cl)CC2)CC1 | -53.3% | -17.2% | ? | 1.6% | -6.5% | -3.6%
Cc1ccnc(SCc2cn3c(C)cccc3n2)n1 | 13.8% | 10.5% | ? | ? | 12.8% | 6.2%
COc1ccc(CCN2CC(C(=O)NCCc3ccc(C)cc3)CC2=O)cc1OC (stereo not given) | -20.1% | -12.1% | -1.5% | -6.2% | -3.9% | 1.1%
